# Reference: PubChem BioAssay AID2284155 (EPA ToxCast)
# Active and inactive are the calls of the source. How the source made its calls: active means hit-call score of the fitted dose curve at least 0.9, where 1 is the maximum; inactive means score below 0.9.
# Biological target: human Muscarinic Acetylcholine Receptor M4 Antagonism, conducted at France lab site, CHRM4 (gene 1132) (UniProt P08173)
# Test: ERF_FR_GPCR_hCHRM4: Eurofins (ERF) G Protein-Coupled Receptor (GPCR) Radioligand Binding LeadHunter Assay for human Muscarinic Acetylcholine Receptor M4 Antagonism, conducted at France lab site
# Procedure: ERF_FR_GPCR_hCHRM4 is a biochemical, single-readout assay that uses extracted gene-proteins in a cell-free assay. Measurements were taken 1 hour after chemical dosing in a 96-well plate. See M4 Human Acetylcholine (Muscarinic) GPCR Binding (Antagonist Radioligand) Assay, Cerep.ERF_FR_GPCR_hCHRM4 is an assay component calculated from the ERF_FR_GPCR_hCHRM4 assay. It is designed to measure radioligand binding using a type of binding reporter as detected by scintillation counting with radiometry technology.Data from the assay component ERF_FR_GPCR_hCHRM4 was analyzed at the assay endpoint, ERF_FR_GPCR_hCHRM4, in the positive analysis fitting direction relative to DMSO as the negative control and baseline of activity. Using a type of binding reporter, loss-of-signal activity can be used to understand changes in binding as they relate to gene CHRM4. To generalize the intended target to other relatable targets, this assay endpoint is annotated to the gpcr intended target family, where the subfamily is acetylcholine (Muscarinic).
# Human cells are incubated for 60 minutes at room temprature with [3H]4-DAMP ligand (0.2 nM) and 4-Damp methiodide as control inhibitor.Test Sample Requirements: Minimum for 1) Screen: 60 ul of 10 mM stock -OR- 1 mg (pre-weighed) for 10 uM final testing. 2) Dose Response: 90 ul of 10 mM stock -OR- 1 mg (pre-weighed) for a top concentration at 10 uM.
# Sequence of human Muscarinic Acetylcholine Receptor M4 Antagonism, conducted at France lab site, CHRM4 (gene 1132) (P08173 whole entry, looked up): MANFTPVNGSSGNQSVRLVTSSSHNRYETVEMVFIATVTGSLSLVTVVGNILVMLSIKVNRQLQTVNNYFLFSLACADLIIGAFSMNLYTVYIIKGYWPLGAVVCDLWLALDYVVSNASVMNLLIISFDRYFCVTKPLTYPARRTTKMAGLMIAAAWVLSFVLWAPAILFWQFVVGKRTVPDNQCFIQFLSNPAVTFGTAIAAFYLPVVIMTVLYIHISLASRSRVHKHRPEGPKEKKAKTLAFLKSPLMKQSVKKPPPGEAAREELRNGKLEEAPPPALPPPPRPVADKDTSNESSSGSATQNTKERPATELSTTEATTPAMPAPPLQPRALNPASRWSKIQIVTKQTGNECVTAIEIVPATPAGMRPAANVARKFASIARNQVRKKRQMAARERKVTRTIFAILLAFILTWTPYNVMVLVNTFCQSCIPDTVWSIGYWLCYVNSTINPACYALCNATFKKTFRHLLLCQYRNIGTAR
row,SMILES,AC50
1,O=C(/C=C/c1ccc(O)cc1)CC(=O)/C=C/c1ccc(O)cc1,9.09 µM (active)
